ATG4B inhibitor: inhibitors of human ATG4B cysteine protease. hit rate 0.51% among 340,000. Q9Y4P1. inhibition, % at 8.33 µM. ATG4B cleavage of LC3-PLA2, NBD-HPC fluorescence, 1 h. AID 504462; in the data active = inhibition above about 40%
MEKK2wt PB1 HTS: raises or lowers MEK5 binding to wildtype human MEKK2 PB1 domain; bead flow cytometry, Alexa488-MEK5 binding to MEKK2 WT; actives lie on both sides; hit rate 1.1% among 290,000; binding response (% of control), % at 10 µM; Q9Y2U5; AID 1531; in the data active = binding response below about 67% or above about 130%; inconclusive = no clear call, values can overlap the other calls; inactive = in between
UBC13 inh: human UBC13 polyubiquitination inhibition; AID 485273; hit rate 0.47% among 330,000; UBC13 polyubiquitin chain formation, TR-FRET; inhibition, % at 20 µM; in the data active = inhibition above about 45%, passing the limit was not always enough; inconclusive = no clear call, values can overlap the other calls
MEKK2 mut-MEK5: signal of MEK5 binding to mutant human MEKK2 PB1 domain; bead flow cytometry, Alexa488-MEK5 binding to MEKK2 mutant; percent response, % at 10 µM; hit rate 0.35% among 290,000; AID 1530; in the data active = percent response above about 24%, passing the limit was not always enough
PREPL inh: human PREPL enzyme inhibition; inhibition, % at 5.96 µM; hit rate 0.68% among 320,000; Q4J6C6; recombinant PREPL, fluorescence polarization activity-based probe; in the data active = inhibition above about 43%;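 note: 0% = enzyme with DMSO and 100% = wells lacking enzyme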
Target sequence (Q4J6C6 whole entry, looked up): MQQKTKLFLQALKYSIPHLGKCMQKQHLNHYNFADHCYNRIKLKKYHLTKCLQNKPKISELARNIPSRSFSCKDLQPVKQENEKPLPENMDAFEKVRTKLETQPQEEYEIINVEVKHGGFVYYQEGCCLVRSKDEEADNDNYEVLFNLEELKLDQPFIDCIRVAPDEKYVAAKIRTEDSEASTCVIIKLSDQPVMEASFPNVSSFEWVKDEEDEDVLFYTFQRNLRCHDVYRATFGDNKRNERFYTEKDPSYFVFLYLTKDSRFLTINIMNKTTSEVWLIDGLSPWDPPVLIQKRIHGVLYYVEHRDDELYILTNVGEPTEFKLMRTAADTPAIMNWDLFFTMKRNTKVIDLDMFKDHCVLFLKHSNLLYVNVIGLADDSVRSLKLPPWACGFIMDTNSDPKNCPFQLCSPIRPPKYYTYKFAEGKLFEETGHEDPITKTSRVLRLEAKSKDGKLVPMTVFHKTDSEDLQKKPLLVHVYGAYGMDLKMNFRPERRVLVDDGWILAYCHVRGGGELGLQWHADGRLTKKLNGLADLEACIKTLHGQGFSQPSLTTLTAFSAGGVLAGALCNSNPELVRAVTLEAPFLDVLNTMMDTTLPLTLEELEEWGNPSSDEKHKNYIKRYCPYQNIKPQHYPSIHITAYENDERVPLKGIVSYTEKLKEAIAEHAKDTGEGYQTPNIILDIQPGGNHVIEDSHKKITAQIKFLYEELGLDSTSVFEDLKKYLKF
MEKK3 PB1 HTS: raises or lowers MEK5 binding to the human MEKK3 PB1 domain; Q99759; bead-based flow cytometry, Alexa488-MEK5 binding to MEKK3; actives lie on both sides; 0 = blocked by unlabeled MEK5, 100 = vehicle; binding response (% of control), % at 10 µM; hit rate 1.4% among 290,000;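 active = binding response more than 3 SD above or below the average of its plate-row segment, actives on both sides; inconclusive = wells at one plate position flagged as instrument error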;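 note: Alexa488 bead fluorescence after subtracting the streptavidin-only scavenger bead signal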
MEKK2wt confirm: raises or lowers MEK5 binding to wildtype human MEKK2, retest; shares compounds with MEKK3 PB1 HTS; bead flow cytometry, Alexa488-MEK5 binding to MEKK2 WT; actives lie on both sides; binding response (% of control), % at 10 µM; hit rate 2.4% among 5,900; in the data active = binding response below about 16% or above about 210%; inactive = in between
MEKK2mut confirm: signal of MEK5 binding to mutant human MEKK2, retest | AID 1893 | percent response, % at 10 µM | bead flow cytometry, Alexa488-MEK5 binding to MEKK2 mutant | shares compounds with MEKK3 PB1 HTS | hit rate 2% among 5,900; in the data active = percent response mostly above about 71%, no sharp cut-off; inactive = mostly below about 38%;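 note: higher means compound restores mutant binding toward wildtype level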
MEKK3-MEK5 inh: MEKK3-MEK5 PB1 inhibition, single concentration confirmation; shares compounds with MEKK3 PB1 HTS; bead flow cytometry, Alexa488-MEK5 binding to MEKK3; active compounds read low; binding response (% of control), % at 10 µM; hit rate 1.8% among 5,900; AID 1894;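 active = binding response below 72% of control, or above a set upper limit, though filed actives all read lower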;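 note: 100% = DMSO only wells and 0% = binding blocked by excess unlabeled MEK5; lower values mean stronger disruption of MEK5 binding to MEKK3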
* marks the source's active call; other numbers are inactive results; ? = inconclusive; · = no result shown; [ ] = dose if it differs, or a comment. Compounds with a hit are over-represented: about 3.1% of the library has one in this group of screens.

SMILES	ATG4B inhibitor	MEKK2wt PB1 HTS	UBC13 inh	MEKK2 mut-MEK5	PREPL inh	MEKK3 PB1 HTS	MEKK2wt confirm	MEKK2mut confirm	MEKK3-MEK5 inh
COc1ccc(S(=O)(=O)NCCSc2ccc(C)cc2)cc1OC	-5.0	123.0	-2.9	9.0	1.7	122.0*	98.0	1.0	100.0
COCCNC(=O)Nc1ccc2nc(-c3cccs3)c(-c3cccs3)nc2c1	17.6	67.0*[inhibitor]	-3.2	-3.0	-1.7	92.0	67.0	-18.0	90.0
N/C(=N\c1nc2c(c(=O)[nH]1)CCC2)Nc1ccccc1	5.2	86.0	7.2	-2.0	0.3	83.0	·	·	·
O=C(COc1ccc(Cl)cc1Br)NCC(c1ccco1)N1CCCC1 (stereo unspecified)	-2.9	·	2.9	·	17.8	·	·	·	·
O=C(CCC(=O)c1cccs1)OCc1ccc([N+](=O)[O-])cc1	1.7	·	1.5	·	1.7	·	·	·	·
CC(C)(C)c1ccc(/C=C/C(=O)c2ccc(NC3=NCCCS3)cc2)cc1	16.9	139.0*	15.6	32.0	-2.6	109.0	149.0	21.0	105.0
Cc1cc(C)nc(NC(=NCCc2c[nH]c3ccccc23)NC(=O)Nc2ccc(Cl)cc2)n1	-8.8	111.0	-7.3	1.0	17.8	59.0*[inhibitor]	106.0	-2.0	103.0
Cc1c(NC(=O)/C(=C\c2ccccc2)NC(=O)c2ccccc2)c(=O)n(-c2ccccc2)n1C	-3.4	125.0	4.4	8.0	3.9	130.0*	102.0	0.0	101.0
CCOC(=O)CCC(NC(=O)CCCC(=O)NC(CCC(=O)OCC)C(=O)OCC)C(=O)OCC (stereo unspecified)	-14.7	108.0	-4.7	1.0	11.5	129.0*	104.0	-1.0	108.0
COc1ccc(Cn2c(SCc3cc(C)ccc3C)nc3cc(OC)c(OC)cc3c2=N)cc1	-9.0	174.0*	43.8	38.0	15.6	107.0	205.0	57.0	101.0
CCN(CC)CCSc1nnc2c3cc(C)ccc3n(Cc3ccccc3)c2n1	-3.9	121.0	0.8	15.0	14.4	102.0	·	·	·
COc1cc(/C=N/NC(=O)c2ccc(Cl)cc2)ccc1OCC(=O)N1CC(C)OC(C)C1 (stereo unspecified)	5.1	74.0	-5.4	-4.0	-2.8	52.0*[inhibitor]	102.0	1.0	103.0
CC(C)(CC(=O)c1ccccc1)CC(=O)c1ccccc1	-8.1	·	·	·	·	·	·	·	·
OC(COC(c1ccc(Cl)cc1)c1ccc(Cl)cc1)CN1CCc2ccccc2C1 (stereo unspecified)	15.6	164.0*	23.2	14.0	7.5	110.0	203.0	63.0	113.0
O=C(Nc1cccnc1)c1cc(-c2ccc(Cl)cc2Cl)on1	-4.1	92.0	4.6	-2.0	-8.9	96.0	·	·	·
CC1CCC(NC(=O)c2ccc3c(c2)OCO3)CC1 (stereo unspecified)	-5.2	108.0	-0.3	14.0	12.3	107.0	·	·	·
Cc1ccc(NC(=S)N/N=C/c2ccc([N+](=O)[O-])s2)cc1	-15.8	62.0*[inhibitor]	-54.6	-7.0	26.6	85.0	73.0	-14.0	94.0
CC[C@H](C)[C@@H](C(=O)NCCCCCCCCCCC(=O)N1CCN(C(=O)OC(C)(C)C)CC1)n1cc(CCCCCNC(=O)OC(C)(C)C)nn1	4.7	·	-13.7	·	0.5	·	·	·	·
CC1(c2ccc(Cl)cc2)NC(=O)N(CC(=O)Nc2cccnc2Cl)C1=O (stereo unspecified)	1.8	·	-2.2	·	-42.9	·	·	·	·
CCCCn1c(N)c(N(C(=O)CSc2nncn2-c2ccccc2C)C2CCCC2)c(=O)[nH]c1=O	-3.6	·	·	·	·	·	·	·	·
Cc1[nH]c2ccccc2c1/C=N/n1cnnc1	-4.4	98.0	2.6	-1.0	7.6	98.0	·	·	·
CC(=O)c1cc(-c2ccccc2)n(CCC(=O)NC(C)(C)C)c1C	-0.8	36.0*[inhibitor]	5.7	-22.0	2.7	25.0*[inhibitor]	101.0	-1.0	100.0

High-throughput results: PubChem BioAssay, several laboratories
